Compounds with a hit are over-represented: about 9.8% of the library has one in this group of screens.
HTT cytoprotect = protects HTT-Q103 PC12 cells, measured by ATP. PC12 HTT-Q103 induced, cytoprotection, ATP luminescence, 40 h. Potency, µM (titrated, usually from 56.4 µM), for inactives: cytoprotection (ATP increase), most hits filed as activators. 230,000 compounds, 0.14% hits. AID 1471; active = well fitted curve in the direction sought with a large enough effect; inconclusive = small, poorly fitted or top-dose-only effect, or another doubt; inactive = no such curve, though single readings can be large; an effect the other way counts as inactive or inconclusive; also: potency is read from the fitted curve at half-maximal effect; % of control where 0% means no effect; nearly all actives have a fitted effect of over 45% in size
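Compounds were screened for protection of PC12 cells against cell death after tebufenozide induction (100 nM final) of mutant Huntingtin exon 1 (Q103) fused to GFP.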
CBFb RUNX1 block = CBF-beta/RUNX1 interaction disruption. 230,000 tested, under 10 active. Potency, µM (titrated, usually from 59.8 µM), without a hit: at the highest dose activity, negative = inhibition, hits mostly inhibitors. Q01196+Q13951. AlphaScreen CBFb-His/RUNX1-biotin binding, biochemical; active = well fitted curve in the direction sought with a large enough effect; inconclusive = small, poorly fitted or top-dose-only effect, or another doubt; inactive = no such curve, though single readings can be large; an effect the other way counts as inactive or inconclusive; also: % of control where 0% means no effect
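Bead-based AlphaScreen assay; binding partners His-tagged CBF-beta and biotinylated RUNX1 at 30 nM each. Compound exposure 15 min after a 20-min protein preincubation; bead step 90 min; all steps at room temperature.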
HttQ103 aggreg = reduces HttQ103-GFP aggregates in PC12 cells; PC12 HttQ103-GFP aggregates, Acumen cytometry, 40 h; Potency, µM (titrated, usually from 46.1 µM), without a hit: at the top dose activity change, negative = inhibition, usual class: inhibitors; AID 1688; 220,000 compounds, 1.1% hits; active = well fitted curve in the direction sought with a large enough effect; inconclusive = small, poorly fitted or top-dose-only effect, or another doubt; inactive = no such curve, though single readings can be large; an effect the other way counts as inactive or inconclusive; also: potency is read from the fitted curve at half-maximal effect; % is scaled to controls: 0 for no effect and ±100 for the full control effect; nearly all actives have a fitted effect of over 60% in size
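Quantitative HTS on tebufenozide-induced (100 nM) PC12 cells stably expressing polyQ103 Huntingtin exon 1–GFP. Reduction of bright GFP aggregates, detected by laser scanning cytometry after lysis, identified actives across the titration.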
HPGD inh = inhibitors of human 15-hydroxyprostaglandin dehydrogenase (HPGD); P15428; purified HPGD, NADH fluorescence kinetic, PGE2 substrate; Potency, µM, inactives show top-dose activity change, negative = inhibition, most hits filed as inhibitors; 150,000 compounds, 4.3% hits; AID 894; also: potency is read from the fitted curve at half-maximal effect; % is scaled to controls: 0 for no effect and ±100 for the full control effect
Target sequence (P15428 whole entry, looked up): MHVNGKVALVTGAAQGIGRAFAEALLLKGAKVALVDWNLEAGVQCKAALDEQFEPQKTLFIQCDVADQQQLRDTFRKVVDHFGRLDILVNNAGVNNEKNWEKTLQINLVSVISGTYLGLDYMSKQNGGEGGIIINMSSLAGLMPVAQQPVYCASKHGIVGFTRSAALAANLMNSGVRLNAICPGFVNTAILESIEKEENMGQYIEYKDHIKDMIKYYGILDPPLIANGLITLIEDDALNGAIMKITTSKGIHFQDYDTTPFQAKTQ
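20 nM HPGD preincubated 15 min at room temperature with compound in 50 mM Tris-HCl pH 8, 0.01% Tween 20. Started with 1 mM NAD+ and 30 uM prostaglandin E2; NADH fluorescence (360/450 nm) read 5 times over 30-s intervals, last minus first.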
ALDH1A1 inh = blocks purified human ALDH1A1 activity; P00352; Purified ALDH1A1, NADH fluorescence, propionaldehyde substrate; Potency, µM (doses to about 75.3 µM), without a hit: at the highest dose activity, negative = inhibition, most hits filed as inhibitors; 220,000 compounds, 7.3% hits; AID 1030;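 also: potency is read from the fitted curve at half-maximal effect; plate controls were no enzyme wells and a reference inhibitor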
KDM4E inh = inhibitors of human JMJD2E histone demethylase; B2RXH2; JMJD2E catalytic domain, FDH-coupled NADH fluorescence (FDH is formaldehyde dehydrogenase); Potency, µM (top dose mostly 57.1 µM), inactives show at the highest dose activity change, negative = inhibition, hits mostly inhibitors; 230,000 compounds, 1.6% hits;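 also: potency is read from the fitted curve at half-maximal effect; 0% = wells with enzyme and -100% = buffer wells without enzyme; nearly all actives have a fitted effect of over 50% in size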
Target sequence (B2RXH2 1-337 limits assumed): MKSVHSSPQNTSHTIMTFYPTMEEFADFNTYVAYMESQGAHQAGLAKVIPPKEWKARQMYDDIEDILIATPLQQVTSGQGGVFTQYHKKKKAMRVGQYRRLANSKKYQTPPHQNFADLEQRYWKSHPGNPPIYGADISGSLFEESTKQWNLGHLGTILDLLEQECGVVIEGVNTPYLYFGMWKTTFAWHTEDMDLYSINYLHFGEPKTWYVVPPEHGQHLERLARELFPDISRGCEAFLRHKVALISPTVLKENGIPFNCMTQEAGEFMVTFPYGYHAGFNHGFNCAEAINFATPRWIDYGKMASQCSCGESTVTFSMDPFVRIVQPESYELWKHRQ
* marks the source's active call; other numbers are inactive results; i = inactive; ? = inconclusive; . = no result shown; [ ] = remark or other dose. Unless noted, calls follow the shape of the dose curve; as a rule, active = well fitted inhibition curve with a large enough effect (not every such curve was filed as active); inconclusive = small, poorly fitted or top-dose-only effect, or another doubt; inactive = no such curve, though single readings can be large or run the other way.

SMILES | HTT cytoprotect | CBFb RUNX1 block | HttQ103 aggreg | HPGD inh | ALDH1A1 inh | KDM4E inh
C/C(Cl)=C\Cn1c(N2CCCCCC2)nc2c1c(=O)n(C)c(=O)n2C | -4%[10 µM] | -2% | -9% | 4% | 3.5µM* | 0%
CN(C)S(=O)(=O)c1ccc(C(=O)Nc2nnc(-c3cccs3)o2)cc1 | 28%[10 µM] | -12% | ? | . | 10% | ?
COc1ccccc1NS(=O)(=O)c1ccc(Cl)c(NC(=S)NC(=O)C2CCCC2)c1 | . | -9% | ? | -8% | ? | -3%
CCN(C(=O)CSc1nnc(-c2ccncc2)n1Cc1ccccc1)C1CCS(=O)(=O)C1 (stereo not given) | 16% | 6% | 15% | . | -3% | 1%
Cc1ccccc1N=Nc1c(C)[nH]n(-c2ccccc2)c1=O | -4%[10 µM] | -6% | -9%[9.22 µM] | . | 4% | 4%
CN(C)S(=O)(=O)c1cccc(C(=O)N2CCc3ccccc32)c1 | -29% | 8% | -16% | -11% | -1% | 5%
CCC(C)N=C1CC(C)(C)CC(=O)/C1=C(/O)Cc1ccccc1 (stereo not given) | 3%[10 µM] | 1% | 14% | -3% | ? | -1%
C=CCC(O)(CC=C)C(C)N (stereo not given) | 9%[10 µM] | 2% | 6%[9.22 µM] | . | 12% | -7%
Cn1c(=O)c2c(nc(N3CCCCCC3)n2Cc2cccc3ccccc23)n(C)c1=O | 1%[0.074 µM] | 6% | ? | -26% | 0.89µM* | -1%
CN(C(=S)NCCN1CCOCC1)C(c1ccccc1)c1ccccc1 | -33% | -26% | 15% | . | ? | ?
CC(C)NC(=O)c1ccc2c(=O)n(Cc3ccco3)c(=S)[nH]c2c1 | 18% | 2% | 5% | -17% | 8.9µM* | 4%
N#Cc1cc(C(=O)c2ccccc2O)cn(-c2nccs2)c1=O | . | 0% | 15% | 32µM* | ? | ?
O=[N+]([O-])c1cccc(/C=N/NS(=O)(=O)c2ccccc2)c1 | -4% | 1% | 20% | . | ? | 7%
CC(C)C[C@@H](NC(=O)[C@H](Cc1ccccc1)NC(=O)c1cnccn1)B(O)O | -79% | . | -15% | . | . | .
Oc1ccccc1C1=NOC(O)(C(F)F)C1 (stereo not given) | -16% | 0% | ? | 16µM* | 1% | -1%
O=C(/C=C/c1ccco1)N1CCN(S(=O)(=O)/C=C/c2ccccc2)CC1 | -26% | -5% | 14% | . | 7.9µM* | -1%
COc1cc(-n2c(C)nc3cc(C(=O)N4CCOCC4)ccc32)cc(OC)c1OC | -9% | -1% | 14% | 32µM* | 2% | 2%
O=C(N1CCOCC1)N1CCN(C(=O)N(c2ccccc2)c2ccccc2)CC1 | -2%[10 µM] | 0% | 2% | 3% | ? | -6%
CC(C)(C)c1ccc(-c2nnc3sc(-c4ccncc4)nn23)cc1 | 5%[1.9 µM] | 1% | 4% | ? | 13µM* | 0%
CCCCn1nnnc1SCC(=O)Nc1ccc(N(C)C)cc1 | -9% | -8% | 10%[9.22 µM] | -8% | 25µM* | 4%
O=C(/C=C/c1cccs1)N1CCC2(CC1)Oc1ccc(Cl)cc1C(=O)C21CC(c2cccnc2)=NO1 (stereo not given) | -8%[10 µM] | -13% | -28%[9.22 µM] | . | . | 4%
Cc1ccc(NC(=O)CCNC(=O)c2ccc([N+](=O)[O-])cc2)cc1S(=O)(=O)N(C)C | -8% | -6% | 2% | . | ? | -1%
CN(C1CCCCC1)S(=O)(=O)c1ccc(NC(=O)c2ccc(Br)o2)cc1 | 1%[10 µM] | -23% | 22µM* | -28% | ? | ?
CCOC(=O)C1CCN(C(=S)Nc2ccc(S(N)(=O)=O)cc2)CC1 | 17%[10 µM] | 22% | -18% | 28µM* | 15µM* | -3%
Cn1nc(C(=O)N2CCOCC2)c([N+](=O)[O-])c1C(=O)N1CCOCC1 | -3%[1.9 µM] | 5% | -7% | -4% | 1% | 2%
SMILES | HTT cytoprotect | CBFb RUNX1 block | HttQ103 aggreg | HPGD inh | ALDH1A1 inh | KDM4E inh
CC(C)C(OC(=O)c1nsc(Cl)c1Cl)C(=O)NCc1ccc2c(c1)OCO2 (stereo not given) | 8% | 2% | 5% | 2.2µM* | -5% | 0%
COc1ccc(Cl)cc1NC(=S)NNC(=O)C1(C)CC1(Cl)Cl (stereo not given) | 32%[10 µM] | -4% | 9%[9.22 µM] | . | 28µM* | 11%
COc1ccc(C(=O)n2cc(C(=O)c3cc(C)ccc3O)cn2)cc1OC | -15%[0.074 µM] | 13% | 18% | ? | 0.16µM* | 3%
O=C(O)c1ccc2c(c1)C(=O)N(c1nccs1)C2=O | 10%[10 µM] | 6% | 13%[9.22 µM] | . | . | 6%
CC1CCc2c(sc3nc(CSc4nnnn4C)[nH]c(=O)c23)C1 (stereo not given) | -20%[10 µM] | 1% | -15%[9.22 µM] | . | ? | -5%
CCc1ccc(C(=O)NC(=S)Nc2ccc3c(c2)OCCO3)cc1 | 20%[10 µM] | -25% | 7% | -15% | 18µM* | 6%
O=C(NCCc1ccc(Cl)cc1)c1ccc(CNc2c(N3CCOCC3)c(=O)c2=O)cc1 | 5%[10 µM] | 0% | -24%[9.22 µM] | . | . | -2%
O=C(CSc1c[nH]c2ccccc12)NCC1CCCO1 (stereo not given) | -11%[10 µM] | 16% | 1% | 4µM* | -5% | 9%
O=C(NCc1ccco1)C1CCN(C(=O)c2cc3sccc3n2Cc2ccc(Cl)cc2)CC1 | -3%[10 µM] | -7% | 4%[9.22 µM] | -6% | 13µM* | -5%
COc1ccc(CCNC(=O)c2cc(-c3ccco3)on2)cc1OC | ? | -1% | ? | . | -9% | -5%
CCOc1ccc2[nH]c3c(=O)n(CCc4ccc(OC)cc4)cnc3c2c1 | 34%[10 µM] | 7% | 28%[9.22 µM] | . | . | ?
CN1CCCN(C(=O)CC2(CC(=O)O)CCCCC2)CC1 | 20%[10 µM] | 14% | -28%[9.22 µM] | . | . | 6%
CCn1c(SCC(=O)Nc2ccc(C(C)=O)cc2)nc2nc3c(cc2c1=O)CCCC3 | 32%[10 µM] | -4% | 13% | -14% | 0.89µM* | 0%
O=C(O)c1cc(N/N=C/c2ccc(N3CCOCC3)s2)ccc1Cl | 2%[10 µM] | ? | 11% | ? | 2.8µM* | ?
O=C(NCCc1c[nH]c2ccccc12)C1CCN(S(=O)(=O)c2ccccc2F)CC1 | -25% | -6% | -6% | . | ? | -12%
CCOc1cc(/C=C2/SC(=S)NC2=O)ccc1OC(=O)c1ccco1 | -124% | -19% | 14µM* | . | 8.9µM* | -5%
c1coc(CN=C2NC(=NCc3ccco3)c3ccccc32)c1 | -22% | -8% | -2% | -25% | 25µM* | ?
COC(=O)CN1C(=O)S/C(=C/c2cc(C)n(C)c2C)C1=O | -27% | -8% | -2% | -1% | 14µM* | 0%
COc1ccc(CNC(=O)CSc2nnnn2-c2ccccc2)cc1 | -3% | 0% | -11% | -10% | 11µM* | 7%
CC(=O)NS(=O)(=O)c1ccc(NC(=O)c2ccc3c(c2)C(=O)N(CCC(C)C)C3=O)cc1 | . | -4% | 4% | 28µM* | ? | -6%
COc1cc(OC)c(C2CC(=O)N3CN(c4ccccc4)CSC3=C2C#N)cc1OC (stereo not given) | -18%[0.074 µM] | -9% | 30% | 10µM* | 8.9µM* | ?
O=C(O)CCCCCN1C(=O)/C(=C/c2ccncc2)SC1=S | 15%[10 µM] | -3% | 42%[9.22 µM] | -17% | -15% | 22µM*
N#Cc1ccc(C(=O)Nc2cc(S(=O)(=O)Nc3ccc(Cl)cc3)ccc2N2CCCCC2)cc1 | -4%[10 µM] | -1% | 10% | 3% | ? | i
CC1(C)Cn2c(nnc2-c2ccccc2)S1 | 7%[0.074 µM] | 1% | 11% | 16µM* | 3% | 4%
